Compounds without any hit were thinned out: in the full panel of roughly 83,000, 20% have a hit.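 Percent growth is the endpoint: 0 to 100 indicates growth inhibition (40 means 60% inhibition), 0 means no net growth, and negative values indicate cell death.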 Activity calls are given as the source filed them.
test system: BT-549 breast; assay: NCI-60 one-dose screen, 48 h (100 = growth as untreated, 0 = no growth, -100 = all killed); details: 10 µM unless noted
Procedure: Growth inhibition of the BT-549 human tumor cell line is measured as a screen for anti-cancer activity. Cells are grown in 96 well plates and exposed to the test compound for 48 hours. Compounds are tested at a single concentration, which is 10^-5 M for most compounds. The reported endpoint is percent growth (GI% or GIPRCNT), where numbers from 0 - 100% represent growth inhibition, and numbers from -100% - 0 represent cell death. For example, a value of 40 represents 60% growth inhibition. A value of 0 means no net growth occurred over the course of the experiment. A value of -40 indicates 40% of cells at the beginning of the experiment died by the end of the experiment. A value of -100 means all cells are dead at the end of the experiment.
NCI-60 Human Tumor Cell Lines Screen was performed using the standard one-dose NCI protocol, which is described in more detail at https://dtp.cancer.gov/discovery_development/nci-60/default.htm.
Compounds with GIPRCNT values below 10 were considered active. Activity score was based on GIPRCNT using the following formula: […]
Score is 0 for GIPRCNT values of 100 or above, 50 for GIPRCNT values of 0, and 100 for GIPRCNT values of -100.

Row | Structure (SMILES) | growth
1 | O=C(C1=CNC(=S)NC1c1ccc(O)cc1)c1cc2ccccc2oc1=O (stereo not given) | 83.7% (inactive)
2 | CCCCCCCCc1ccc(S(=O)(=O)Nc2ccc(CC)cc2C(=O)O)cc1 | 108% (inactive)
3 | Cc1ccc2c(c1)nc(-c1ccccc1)n2CC(=O)N=Nc1c(O)[nH]c2ccc(Br)cc12 | -72.1% (active)
4 | N/C(=N\c1nc2ccccc2s1)NC(=O)Nc1c(Cl)cccc1Cl | 37.3% (inactive)
5 | Cc1ccc(C(=O)CSc2nc3ccc(C)cc3c(=O)n2-c2ccc(F)cc2)cc1 | 73.9% (inactive)
6 | COc1ccc2[nH]cc(-c3cc(N)n4nc(-c5cn(C)c6ccccc56)cc4n3)c2c1 | -75.2% (active)
7 | CC1(C)CC[C@]2(C(=O)Nc3ccccc3)CC[C@]3(C)C(=CCC4[C@@]5(C)C[C@@H](O)[C@H](O)[C@@](C)(CO)C5CC[C@]43C)C2C1 (stereo not given in full) | 57% (inactive)
8 | Nc1nc(-c2ccccc2)c(N=Nc2ccc(Cl)cc2[N+](=O)[O-])s1 | 92.6% (inactive)
9 | COc1cc(-c2nc3cc(Cl)c(Cl)cc3[nH]2)ccc1OCc1nnc(-c2cccs2)o1 | 28.1% (inactive)
10 | COc1ccc(-c2nc3cc(C)ccc3n2CC(=O)N=Nc2c(O)[nH]c3ccccc23)cc1 | -63.2% (active)
11 | Cn1cc(-c2cc3nc(-c4cn(C)c5ncc(Br)cc45)cc(N)n3n2)c2ccccc21 | -73% (active)
12 | COc1ccc(NC(=O)Cn2c3c(sc2=O)[C@H]2[C@@H](O)[C@@H](O)[C@H](O)[C@@H]2CS3)cc1 | 110% (inactive)
13 | CC(C)CCNC(=O)N/C(N)=N/c1nc2ccccc2s1 | 64.6% (inactive)
14 | CCOC(=O)C1=C(N)N(c2ccccc2)C2=C(C(=O)CC(C)(C)C2)C1c1ccc(Cl)cc1Cl (stereo not given) | 33.4% (inactive)
15 | COc1ccccc1C(=O)NN1C(=O)/C(=C/C2=Cc3ccccc3OC2)SC1=S | 83.6% (inactive)
16 | N#Cc1c(-c2cccnc2)cc(-c2ccc3ccccc3c2)[nH]c1=O | 57.6% (inactive)
17 | Cc1cc2nc3c4ccccc4n(CC4=NCCN4)c3nc2cc1C | 4.52% (active)
18 | COc1ccc(-c2nc3cc(C)ccc3n2CC(=O)N=Nc2c(O)[nH]c3ccc(Br)cc23)cc1 | -41.5% (active)
19 | O=C(/C=C/c1ccc(-c2ccccc2)cc1)c1nc2ccccc2n1Cc1ccc(Br)cc1 | 41.7% (inactive)
20 | CCOC(=O)COc1c(OC)c(OC)cc2oc(-c3cccc(C(=O)Nc4ccc(Cl)cc4)c3)cc(=O)c12 | 21.2% (inactive)

Row | Structure (SMILES) | growth
21 | COC(=O)C[C@](O)(CCCC(C)(C)O)C(=O)O[C@H]1C(OC)=C[C@@]23CCCN2CCc2cc4c(cc2[C@@H]13)OCO4 | -29.9% (active)
22 | N#Cc1c(-c2cccc(O)c2O)cc(-c2ccc3ccccc3c2)[nH]c1=O | 52.8% (inactive)
23 | CC(C)CSc1nc(NCCc2c[nH]c3ccccc23)c(C#N)c(-c2ccccc2)n1 | 92.6% (inactive)
24 | C[C@H](Nc1nc(NCCc2ccccc2)nc2ccccc12)c1ccccc1 | -86.9% (active)
25 | CCN(CC)C(=O)N/C(N)=N/c1nc2ccccc2s1 | 16.5% (inactive)
26 | O=C(COc1ccc(NC(=O)Nc2ccc(Cl)cc2)cc1)N/N=C/c1ccccc1 | -51.4% (active)
27 | COc1cc(CNC(=O)/C=C/c2ccc3c(c2)OCO3)ccc1OCc1cn(-c2ccc([N+](=O)[O-])cc2)nn1 | 71.9% (inactive)
28 | Cn1cc(-c2nc(N)nnc2-c2c[nH]c3ccc(Br)cc23)c2cc(Br)cnc21 | -33.4% (active)
29 | CSc1ccc(C(=O)Nc2ccc3nnn(/C(C#N)=C/c4ccccn4)c3c2)cc1 | -67.9% (active)
30 | Cn1cc(NC(=O)c2cc(NC(=O)c3ccc(/C=C/c4ccccc4)cc3)cn2C)cc1C(=O)NCCCN1CCOCC1 | 71.7% (inactive)
31 | COC(OC)C1=C(C)OC(N)=C(C#N)C12C(=O)Nc1ccccc12 (stereo not given) | 123% (inactive)
32 | N#Cc1c(-c2ccccc2Cl)cc(-c2ccc3ccccc3c2)[nH]c1=O | 3.43% (active)
33 | CCOC(=O)/C=C/c1cccc2c1C(=O)NC(C)(c1cc3cc(Br)ccc3oc1=O)N2 (stereo not given) | -66.3% (active)
34 | COc1cc2oc(-c3cccc(NC(=O)[C@H](Cc4ccccc4)NC(=O)OC(C)(C)C)c3)cc(=O)c2c(OC)c1OC | 28.7% (inactive)
35 | CC(=O)Oc1ccccc1C(=O)[Se]CC(=O)Nc1cccc(C(F)(F)F)c1 | -91% (active)
36 | S=C(Nc1ccc(OCc2nc3ccccc3[nH]2)cc1)NC1CCCCC1 | 109% (inactive)
37 | COc1ccc(NC(=O)c2sc3nc(C(C)C)ccc3c2N)cc1 | 88.5% (inactive)
38 | CC(=O)c1c(N)c(C#N)cn1-c1ccc(Cl)cc1Cl | 104% (inactive)
39 | C#CCOc1cc(N(CC)CC)ccc1C(C(=O)NC(C)(C)C)N(C(=O)C1CCc2cc(F)ccc2O1)c1ccccc1Br (stereo not given) | 63.7% (inactive)
40 | O=c1[nH]c2ccc(Cl)cc2cc1CSc1nccc(-c2ccc(Cl)cc2)n1 | 23.9% (inactive)
